# Assay outcomes deposited in PubChem by National Center for Advancing Translational Sciences (NCATS).
# Compounds with a hit are over-represented: about 0.18% of the library has one in this group of screens.
# IDH1 R132H inh: inhibitors of human mutant IDH1 R132H; O75874; IDH1-R132H enzyme, NADPH consumption, diaphorase/resazurin fluorescence; Potency, µM (doses to about 76.6 µM), for inactives: at the highest dose activity change, negative = inhibition, most hits filed as inhibitors; 390,000 tested, 0.093% active; further: potency means the concentration at half of the fitted maximal effect; on the % scale 0 is the no-effect control and ±100 the full control effect; nearly all actives have a fitted effect of over 65% in size
#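 IDH1-R132H (0.5 ug/mL) preincubated 30 min with compound, then NADPH (0.016 mM) and alpha-KG (2 mM) added; 80 min at RT, pH 7.5. Remaining NADPH coupled via diaphorase/resazurin to fluorescence (540/590 nm); concentration-response curves normalized to no-enzyme control.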
# ERG-DNA inh: blocks human ERG Ets domain binding to DNA; fluorescence polarization, His-ERG Ets domain / labelled DNA; Potency, µM (series often up to 76.9 µM), without a hit: at the highest dose FP activity, negative = inhibition, most hits filed as inhibitors; 370,000 tested, 0.028% active; AID 624246; active means well fitted inhibition curve with a large enough effect in the polarisation, with a control signal flat; inconclusive means small, poorly fitted or top-dose-only effect, or effect the other way, or a change in a side signal; inactive means no such curve, though single readings can be large or run the other way; the % refers to the polarisation;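 further: polarization taken with two DNA probes labelled with fluorescein and Texas red; potency means the concentration at half of the fitted maximal effect; % of control where 0% means no effect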
#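 His-tagged ERG Ets domain (1 uM in the protein solution; 300mM KCl, 50mM Tris-HCl, 1mM EDTA, 1mM DTT, pH 7.5) received compound, then a probe mix of 5 nM fluorescein-DNA and 100nM Texas-615-DNA. Fluorescence polarization was read for both dyes.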
# PTAP TSG101 blk: blocks PTAP/TSG101 interaction to inhibit HIV-1 budding. Q99816. Fluorescence polarization, FITC-PTAP peptide / Tsg101 binding. Potency, µM (series often up to 115 µM), inactives show at the highest dose activity change, negative = inhibition, most hits filed as inhibitors. 340,000 tested, under 10 active. AID 493005; active means well fitted inhibition curve with a large enough effect in the main read-out, with a control signal flat, not every such curve was filed as active; inconclusive means small, poorly fitted or top-dose-only effect, or effect the other way, or a change in a side signal; inactive means no such curve, though single readings can be large or run the other way; further: potency means the concentration at half of the fitted maximal effect; % of control where 0% means no effect
# Target sequence (Q99816 whole entry, looked up): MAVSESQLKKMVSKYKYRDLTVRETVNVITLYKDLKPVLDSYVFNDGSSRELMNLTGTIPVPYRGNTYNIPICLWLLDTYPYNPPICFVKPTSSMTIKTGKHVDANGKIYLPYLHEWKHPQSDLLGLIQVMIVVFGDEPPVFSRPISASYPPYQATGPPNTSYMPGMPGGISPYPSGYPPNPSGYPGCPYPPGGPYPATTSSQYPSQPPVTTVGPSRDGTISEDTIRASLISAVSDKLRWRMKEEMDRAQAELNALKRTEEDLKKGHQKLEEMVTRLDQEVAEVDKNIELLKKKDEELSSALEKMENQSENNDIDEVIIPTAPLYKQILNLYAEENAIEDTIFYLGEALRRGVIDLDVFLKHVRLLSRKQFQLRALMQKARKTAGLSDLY
#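 Tsg101 binding domain (10 uM final) was mixed with compound and a FITC-labeled PTAP peptide (50 nM final) in HEPES pH 7.5 buffer with NaCl, Tween 20, EDTA and TCEP; fluorescence polarization was read after 20 min at r.t.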
# Apoferritin bind: candidate novel general anesthetic via apoferritin binding. 350,000 tested, 0.074% active. Potency, µM (top dose mostly 77.5 µM), for inactives: at the highest dose activity change, negative = displacement, most hits filed as inhibitors. apoferritin/1-aminoanthracene competitive binding, fluorescence; further: potency means the concentration at half of the fitted maximal effect; on the % scale 0 is the no-effect control and ±100 the full control effect; nearly all actives have a fitted effect of over 20% in size
# Target sequence (P02791 2-175 limits assumed): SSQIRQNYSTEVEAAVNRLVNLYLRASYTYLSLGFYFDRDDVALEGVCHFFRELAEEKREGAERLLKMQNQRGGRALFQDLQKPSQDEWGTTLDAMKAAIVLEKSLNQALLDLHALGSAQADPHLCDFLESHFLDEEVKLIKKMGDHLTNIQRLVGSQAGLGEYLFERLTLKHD
#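 In PBS, apoferritin at 10 uM is loaded with 1-AMA from a 50% saturated solution. After 10 min of compound exposure at ambient temperature, reduced 535 nm fluorescence indicates probe displacement.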
# Resorufin autofl: interferes with resorufin fluorescence in IDH1 counter-screen; inhibition of signal, % at 51.2 µM; AID 623980; shares compounds with IDH1 R132H inh; Resorufin detection reagent fluorescence interference, cell-free; 750 tested, under 10 active;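 further: 0% = wells with normal resorufin and full inhibition = wells lacking resorufin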
# WT IDH1 inh: inhibits human wild-type IDH1, mutant selectivity check; shares compounds with IDH1 R132H inh; Potency, µM (doses to about 115 µM), inactives show at the top dose activity change, negative = inhibition, most hits filed as inhibitors; WT IDH1 enzyme, NADPH diaphorase/resazurin fluorescence; AID 623995; 750 tested, 9% active;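 further: potency means the concentration at half of the fitted maximal effect; 0% = full WT IDH1 enzyme control and full inhibition = no enzyme wells; nearly all actives have a fitted effect of over 55% in size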
# mIDH1 confirm: inhibits human mutant IDH1 enzyme in cherrypick confirmation; shares compounds with IDH1 R132H inh; IDH1 R132H enzyme, NADPH diaphorase/resazurin fluorescence; Potency, µM (titrated, usually from 76.6 µM), inactives show at the highest dose activity change, negative = inhibition, usual class: inhibitors; 750 tested, 83% active; further: potency means the concentration at half of the fitted maximal effect; nearly all actives have a fitted effect of over 50% in size
# An asterisk follows results filed as active; ? = inconclusive; · = no result shown. Unless noted, the call rests on the fitted dose curve; in most records, active means well fitted curve in the direction sought with a large enough effect; inconclusive means small, poorly fitted or top-dose-only effect, or another doubt; inactive means no such curve, though single readings can be large; an effect the other way counts as inactive or inconclusive.
SMILES,IDH1 R132H inh,ERG-DNA inh,PTAP TSG101 blk,Apoferritin bind,Resorufin autofl,WT IDH1 inh,mIDH1 confirm
COc1ccc(CCN2C(=O)NC(NS(=O)(=O)c3ccccc3)(C(F)(F)F)C2=O)cc1OC (centres undefined),8%,9%,-2%,-4%,·,·,·
COc1cccc(-c2coc3c(C)c4oc(=O)c(CCC(=O)O)c(C)c4cc23)c1,26µM*,0%,1%,-14%,12,35µM*,25µM*
CCOCCCNC(=O)C(NC(=O)c1cnccn1)c1ccc(OC)cc1 (centres undefined),-5%,-4%,-2%,-7%,·,·,·
O=C(NC1CCCC1)C(c1ccccc1)N(C(=O)c1csnn1)c1ccccc1F (centres undefined),?,-5%,-2%,-2%,-7,-2%,25µM*
COc1ccc(-c2oc(NC(=O)CCl)c(C#N)c2-c2ccc(OC)cc2)cc1,29µM*,-5%,-2%,?,10,79µM*,8.9µM*
COc1ccc(OC)c(-c2nnc3n2N=C(c2ccc(OC)c(OC)c2)CS3)c1,·,·,3%,-15%,·,·,·
CCC(=O)N(CCC(Cc1ccccc1)c1ccc2c(c1)OCO2)Cc1ccccc1F (centres undefined),?,9%,1%,65%,-5,8%,14µM*
CCN(CC(=O)Nc1c(F)cccc1F)C(=O)C1CCN(S(=O)(=O)c2ccc(F)cc2)CC1,2%,22%,-3%,·,·,·,·
Cc1ccc(C(C(=O)NC2CCCC2)N(C(=O)Cc2cccs2)c2cccc(C)c2C)o1 (centres undefined),9.3µM*,·,-12%,-6%,2,5%,6.3µM*
Cc1ccc(C[C@H](C(=O)O)N2C(=O)c3ccc(C(=O)O)cc3C2=O)cc1,·,·,·,1%,·,·,·
Cn1cc([N+](=O)[O-])c(C(=O)Nc2ccc(C(=O)N3CCCCC3)cc2)n1,-6%,-1%,-3%,-21%,·,·,·
O=C(NC1CCCC1)C(c1ccncc1)N(C(=O)c1csnn1)c1ccccc1 (centres undefined),-2%,-5%,-1%,3%,·,·,·
COc1ccc(Nc2c3c(nc4ccc(NC(=O)/C=C/c5cc(OC)c(OC)c(OC)c5)cc24)CCCC3)cc1OC,?,-6%,·,-11%,-6,7%,?
CSc1nn(Cc2ccc(C)cc2)c(N)c1S(=O)(=O)c1ccccc1,32µM*,1%,·,-18%,2,-2%,10µM*
COc1ccc(OC)c(-c2nnc3n2N=C(c2ccc(OC)c(OC4CCCC4)c2)CS3)c1,·,·,-2%,·,0,2%,14µM*
O=C(CNC(=O)c1ccc2c(c1)OCO2)N/N=C/c1cccc([N+](=O)[O-])c1,-2%,0%,0%,?,·,·,·
COc1cc2cc(-c3ccc(O)cc3O)nc(C)c2cc1OC,?,14%,1%,4%,-10,3%,28µM*
COc1ccc(CNC(=O)COC(=O)CN2C(=O)C3CCCCC3C2=O)cc1 (centres undefined),-1%,·,·,·,·,·,·
Cc1ccc(-c2n[nH]c3c2C(c2cccc(O)c2)N(c2ccc(C(=O)O)cc2)C3=O)cc1 (centres undefined),7%,-4%,-6%,1%,·,·,·
COc1ccc(-c2cc3nc(C4CCN(C(=O)OC(C)(C)C)CC4)c(C(=O)O)cn3n2)cc1,21µM*,4%,-9%,9%,-6,79µM*,16µM*
Cc1cccc(-c2c3c(=O)n(C)c(=O)n(C)c3cn2-c2cc(N)c(Cl)cc2Cl)c1,35µM*,1%,·,3%,-2,-21%,?
Cc1cc(NC(=O)CCC(=O)N(c2ccccc2)C(C(=O)NC2CCCC2)c2ccc(F)cc2)no1 (centres undefined),?,-6%,1%,-1%,-6,-4%,?
